Assay results from PubChem BioAssay (NCATS).
Values joined by “and” are separate entries in the source; they are usually repeats but may differ in a detail not shown here. Identical values can stand only once. Inconclusive results are not listed. Active and inactive are the calls of the source. The call rests on the fitted dose curve; in most records, active means well fitted activation curve with a large enough effect; inconclusive means small, poorly fitted or top-dose-only effect; inactive means no such curve, though single readings can be large or run the other way.

Molecular target: Cellular tumor antigen p53 (Homo sapiens) (UniProt P04637)
Assay: Primary qHTS for small molecule compounds that upregulate eGFP-tagged delta133p53alpha (in N-terminal) cells. (AID 2060322); further: nearly all actives have a fitted effect of over 75% in size;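 on activation: cells pre-induced with doxycycline then dosed without doxycycline; series mostly up to about 56 µM; 0% = DMSO vehicle and 100% = reference activator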
Conditions: NCI-H358 eGFP-delta133p53alpha fluorescence, 24 h; activation: hits give high values
Outline: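 NCI-H358 cells pre-induced 24 h with 10 ng/ml doxycycline for eGFP-delta133p53alpha, plated dox-free and exposed 24 h at 37C to titrated compounds. Fixed, Hoechst-stained; gated GFP peak intensity by laser scanning cytometry, normalized to DMSO (0%) and 57.5 uM 5-azacytidine (100%).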
Potency means the concentration at half of the fitted maximal effect.

Chain of Cellular tumor antigen p53 (Homo sapiens) (P04637 whole entry, looked up): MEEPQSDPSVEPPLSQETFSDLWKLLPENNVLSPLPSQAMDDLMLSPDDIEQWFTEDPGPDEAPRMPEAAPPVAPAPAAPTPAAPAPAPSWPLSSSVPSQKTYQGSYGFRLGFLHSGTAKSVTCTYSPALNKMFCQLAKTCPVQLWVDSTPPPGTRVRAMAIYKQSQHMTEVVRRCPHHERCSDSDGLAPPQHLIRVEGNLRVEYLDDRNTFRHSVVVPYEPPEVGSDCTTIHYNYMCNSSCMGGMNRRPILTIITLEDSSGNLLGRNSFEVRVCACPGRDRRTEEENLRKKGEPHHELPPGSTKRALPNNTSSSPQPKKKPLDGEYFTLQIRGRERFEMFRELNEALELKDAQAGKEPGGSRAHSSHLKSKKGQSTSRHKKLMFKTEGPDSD

Structure (SMILES)	activation	Potency
CC[C@H](NC(=O)c1c(O)c(-c2ccccc2)nc2ccccc12)c1ccccc1	2.86% (inactive)	–
COc1cc(C(=O)OC[C@H]2O[C@@H](Oc3ccccc3/C=C/C(=O)O)[C@H](O)[C@@H](O)[C@@H]2O)cc(OC)c1OC	1.53% (inactive)	–
C=C1C(=O)O[C@@H]2C3C(=C(C)[C@@H](O)[C@@H](OC(=O)/C(=C/C)COC(C)=O)[C@@H]12)C(=O)[C@H]1O[C@@]31C (stereo not given in full)	–	2.08 µM (active)
C[C@@H]1O[C@@H](O[C@H]2[C@H](O)[C@@H](O)[C@H](OC(=O)[C@]34CCC(C)(C)C[C@H]3C3=CCC5[C@@]6(C)CC[C@H](O[C@@H]7O[C@H](C(=O)O)[C@@H](O)[C@H](O)[C@H]7O)C(C)(C)C6CC[C@@]5(C)[C@]3(C)CC4)O[C@@H]2CO)[C@H](O)[C@H](O)[C@H]1O (stereo not given in full)	-9.16% (inactive)	–
COC(=O)c1c(CC=C(C)C)c(OC2OC(CO)C(O)C(O)C2O)c2ccccc2c1OC1OC(CO)C(O)C(O)C1O (stereo not given)	20.6% (inactive)	–
O=[N+]([O-])c1ccc(-[n+]2nc(-c3ccccc3)nn2-c2ccc(I)cc2)cc1	-2.39% (inactive)	–
CC(C)c1cc2c(c(O)c1O)[C@@]13CCCC(C)(C)C1[C@@H](O)[C@@H]2OC3=O (stereo not given in full)	-5.34% (inactive)	–
C/C(=C\CC/C(C)=C/CC[C@]1(C)CCc2cc(O)cc(C)c2O1)CC/C=C(\C)C(=O)O	-5.36% (inactive)	–
CC(=O)c1c(C)cc2cccc(O)c2c1O[C@@H]1O[C@H](CO)[C@@H](O)[C@H](O)[C@H]1O	-2.29% (inactive)	–
COc1ccc(/C=C/C(=O)O[C@@H]2[C@@H](O)[C@@H](O)[C@H](O[C@@H]3C=C(CO)[C@H]4[C@H](O[C@@H]5O[C@H](CO)[C@@H](O)[C@H](O)[C@H]5O)OC=C[C@H]43)O[C@H]2C)cc1O	-6.87% (inactive)	–
CC(=O)c1c(O)cc2cccc3c2c1CC(C)(O)O3 (stereo not given)	6.11% (inactive)	–
COC(=O)C1=CO[C@@H](O[C@@H]2O[C@H](CO[C@@H]3O[C@H](COC(=O)/C=C/c4ccc(O)cc4)[C@@H](O)[C@H](O)[C@H]3O)[C@@H](O)[C@H](O)[C@H]2O)[C@@H]2C(CO)=CC[C@H]12	-3.05% (inactive)	–
CC(C)(Oc1ccc(-c2nc3cc(Cl)ccc3s2)cc1)C(=O)O	-19.6% (inactive)	–
COc1ccc(S(=O)(=O)Nc2cccnc2Nc2ccc(O)cc2)cc1	-22.5% (inactive) and 22.4% (inactive)	–
CN(CCCNC(=O)c1ccc2nc3c(c(Cl)c2c1)CCCC3)Cc1ccccc1	20.5% (inactive)	–
CC(C)(O)C1OC1C1=CC(=O)C2(C)OC2C1O (stereo not given)	1.79% (inactive)	–
CO/N=C(/C(=O)N[C@@H]1C(=O)N2C(C(=O)O)=C(CSC(=O)c3ccco3)CS[C@H]12)c1csc(N)n1	-18.6% (inactive) and -3.67% (inactive)	–
C=C1CCC2(C(=O)OC3OC(CO)C(O)C(O)C3O)CCC3(C)C(=CCC4C5(C)CCC(OC6OC(CO)C(OC7OC(C)C(O)C(O)C7O)C(OC7OCC(O)C(O)C7O)C6O)C(C)(C)C5CCC43C)C2C1 (stereo not given)	14.3% (inactive)	–
COc1ccc(C2COc3cc(O)ccc3C2)c(O)c1 (stereo not given)	-12.2% (inactive)	–
COc1cc(O[C@@H]2O[C@H](CO[C@H]3OC[C@](O)(CO)[C@H]3O)[C@@H](O)[C@H](O)[C@H]2O)cc(OC)c1O	-16.8% (inactive)	–

Structure (SMILES)	activation	Potency
OC[C@H]1O[C@@H](Oc2cc(O)cc(-c3cc4ccc(O)cc4o3)c2)[C@H](O)[C@@H](O)[C@@H]1O	13.4% (inactive)	–
Cc1nn(C)c2c1C(c1ccc(C(F)(F)F)cc1)C(C#N)=C(N)O2 (stereo not given)	-5.25% (inactive) and 36.9% (inactive)	–
CC1=CC2=C(C)C(=O)C(C)(O)C(O)C2CO1 (stereo not given)	-5.34% (inactive)	–
CC1(CO)CC(O)[C@]2(C(=O)O)CCC34CC3(C=CC3[C@]5(C)C(CC[C@]34C)C(C)(CO)[C@@H](O)[C@H](O)[C@@H]5O)C2C1 (stereo not given in full)	9.92% (inactive)	–
CCCC/C=C\CCCCCc1cc(=O)c2ccccc2n1C	-0.893% (inactive)	–
COc1ccc(CC2C(=O)NC(C)C(=O)N(C)C3Cc4ccc(cc4)Oc4cc(ccc4OC4OC(CO)C(O)C(O)C4O)CC(C(=O)NC(C)C(=O)NC(C)C(=O)N2C)N(C)C3=O)cc1 (stereo not given)	–	5.09 µM (active)
CNCCC(c1cccs1)c1ccc(O)c2ccccc12 (stereo not given)	-7.67% (inactive)	–
C[C@@H](OC(=O)/C=C/c1ccc(O)cc1)C1=C[C@]2(C=C[C@@H]3C(C(=O)O)=CO[C@@H](O[C@@H]4O[C@H](CO[C@@H]5O[C@H](CO)[C@@H](O)[C@H](O)[C@H]5O)[C@@H](O)[C@H](O)[C@H]4O)[C@@H]32)OC1=O	-5.34% (inactive)	–
CC(=O)CC1CCC(C(C)C(=O)OCC(O)CO)O1 (stereo not given)	-0.763% (inactive)	–
COc1ncc(Nc2ncc([C@@H](C)N3CCN(S(C)(=O)=O)CC3)cc2-c2nc(C)nc(N)n2)cc1F	21% (inactive)	–
COc1ccc([C@@H]2OC[C@H]3[C@@H]2CO[C@@H]3c2ccc(OC3OC(CO)C(O)C(O)C3O)c(OC)c2)cc1OC (stereo not given in full)	10.7% (inactive)	–
Cc1nnc(-c2ccc3occ(-c4ccc(S(C)=O)cc4)c3c2)o1 (stereo not given)	-20.5% (inactive)	–
COc1ccc(C2COc3cc(O)ccc3C2)c(O)c1OC (stereo not given)	-2.29% (inactive)	–
O=C(/C=C/c1ccc(O)c(O)c1)OC[C@H]1O[C@@H](OC2CCCCC2O)[C@H](O)[C@@H](O)[C@@H]1O (stereo not given in full)	-3.05% (inactive)	–
CNC(=S)NS(=O)(=O)c1cc(CCNC(=O)c2cc(Cl)ccc2OC)ccc1OC	-6.68% (inactive)	–
COc1cc(O)c(C(=O)O)c(CCc2ccccc2)c1	-15.3% (inactive)	–
Cc1ccc(C(=O)Nc2noc3ccccc23)cc1	-1% (inactive)	–
CN(C)CCCCCCNC(=O)c1cccc(-c2cc(O)c3ncccc3c2)c1	0.333% (inactive)	–
COc1cc(OC)c(NC(=O)c2ccc(Cc3cc4c(cc3C)C(C)(C)CCC4(C)C)o2)c(OC)c1	10.5% (inactive)	–
COc1ccc(/C=C/C(=O)N2CCCC2)cc1	2.68% (inactive)	–
